CASP6 VEID inh – caspase-6 (human) enzyme inhibition | P55212 | purified caspase-6, Z-VEID-R110 cleavage fluorescence | inhibition, % at 12.5 µM | 0.53% of 350,000 active | AID 686996;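 active means mean inhibition across replicates at least about 35%, with every replicate also reaching that limit, limit read from the data; inconclusive means only one of the two criteria met; inactive means neither criterion met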;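 further: 0% = median of neutral control wells and 100% = no fluorescence left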
MLL AF4-AF9 inh – MLL-AF4/AF9 protein interaction inhibition; P42568; AlphaScreen, biotin-AF4 peptide binding to FLAG-AF9; inhibition, % at 10 µM; 0.47% of 350,000 active;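 active means every replicate reaching a set inhibition limit, whatever the replicate mean, cut at about 25% in these data; inconclusive means mean inhibition reaches that limit but some replicates miss it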;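 further: 0% = plate neutral control median and 100% = total signal loss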
Target sequence (P42568 whole entry, looked up): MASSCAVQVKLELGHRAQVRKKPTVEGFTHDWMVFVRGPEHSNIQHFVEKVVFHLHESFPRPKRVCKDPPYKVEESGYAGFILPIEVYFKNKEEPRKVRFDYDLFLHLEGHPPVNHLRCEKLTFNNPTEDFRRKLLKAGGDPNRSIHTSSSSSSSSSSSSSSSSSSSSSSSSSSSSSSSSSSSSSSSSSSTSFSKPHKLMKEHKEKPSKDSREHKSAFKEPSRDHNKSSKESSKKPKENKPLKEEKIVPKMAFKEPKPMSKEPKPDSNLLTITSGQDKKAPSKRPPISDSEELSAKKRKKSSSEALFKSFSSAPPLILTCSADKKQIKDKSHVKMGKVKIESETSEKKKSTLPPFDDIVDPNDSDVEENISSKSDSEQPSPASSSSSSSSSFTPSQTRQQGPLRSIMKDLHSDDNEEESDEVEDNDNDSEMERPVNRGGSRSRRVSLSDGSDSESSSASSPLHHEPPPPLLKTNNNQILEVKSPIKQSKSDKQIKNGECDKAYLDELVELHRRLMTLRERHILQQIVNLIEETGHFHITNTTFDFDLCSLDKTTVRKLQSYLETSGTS
RAD54 branch – blocks human RAD54 Holliday junction branch migration | Q92698 | AID 602329 | 0.14% of 360,000 active | FAM/BHQ fluorescence | inhibition, % at 10.4 µM;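 active means mean normalized replicate activity at least 40 and at least half of replicates scoring 40 or more; inconclusive means only one of the two criteria met; inactive means mean below 40 and under half of replicates reaching 40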;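 further: 0% = median of neutral control wells and 100% = median of positive control wells; inhibitors cause a drop in the FAM fluorescence signal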
RAD52 inh – blocks human RAD52 DNA annealing; recombinant RAD52 DNA annealing, FRET fluorescence; inhibition, % at 18.7 µM; 0.46% of 360,000 active; P43351;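 active means every replicate showing at least 50% inhibition; inconclusive means mean inhibition at least 50% but not in every replicate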
N-glyco inh – blocks N-linked glycosylation in D54 reporter cells; AID 588692; reporter increase, % at 12.5 µM; D54 ERlucT glycosylation luciferase reporter, 24 h; percent of 100 nM tunicamycin response; 0.23% of 360,000 active;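 active means mean luciferase reporter signal, scaled so untreated is 0 and the glycosylation-blocking control 100, at or above a set limit in every replicate; inconclusive means mean reaches the limit but not every replicate does; inactive means mean below the limit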;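 further: luciferase carries N-glycosylation sites so blocking glycosylation raises the light; 0% = median of neutral control wells and 100% = median of 100 nM tunicamycin wells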
RAD52 DNA ctr – binds DNA, flagging false RAD52 inhibitor hits; shares compounds with RAD52 inh; Salmon sperm DNA/acridine orange FP displacement, DNA binding; AC50, µM; 8% of 1,000 active; AID 652128;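 active means fitted half-maximal concentration for signal loss at or below twice the highest dose tested, in every separate run, actives reach about 64 µM in these data; inconclusive means runs disagree, or flat partial signal loss, or poor fit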
Active calls of the source: *; i = inactive; ? = inconclusive; / = not tested or not shown. Sampled rows, rich in hits. Any-hit rate of the full collection: about 1.2%.

SMILES	CASP6 VEID inh	MLL AF4-AF9 inh	RAD54 branch	RAD52 inh	N-glyco inh	RAD52 DNA ctr
C[C@@H]1CN([C@@H](C)CO)C(=O)c2cccc(NS(=O)(=O)c3ccc(F)cc3)c2O[C@H]1CN(C)C(=O)Nc1cccc2ccccc12	-1	-1	/	3	/	/
CCC(=O)N(C)C[C@H]1Oc2ncc(C#CCc3ccccc3)cc2C(=O)N([C@@H](C)CO)C[C@@H]1C	1	-3	-8	-9	/	/
COc1ccc2[nH]c3c(C)c4ccncc4c(C)c3c2c1	-7	3	36	100*	-1	i
O=C1/C(=C\c2ccco2)SC(=S)N1Cc1ccccc1	/	/	-14	/	-5	/
Cc1ccc(S(=O)(=O)Nc2ccc3c(c2)C(=O)N([C@H](C)CO)C[C@@H](C)[C@@H](CN(C)C(=O)CCCN(C)C)OCCCC[C@H](C)O3)cc1	-2	-1	13	8	/	/
O=C(CSc1cccc[n+]1[O-])Nc1ccc(Br)cc1Br	-2	0	4	-7	2	/
CCCCCC[N+](C)(C)CC/C=C1/c2ccccc2Sc2ccc(Cl)cc21	5	22	/	63*	1	i
O=[N+]([O-])c1ccc2nc[nH]c2c1	-1	-1	4	-8	-1	/
COCCN1CCn2c(nc3cc(Nc4nnc(C)c5ccccc45)ccc32)C1	-17	0	/	72*	0	i
O=C(C1CCCC1)N1CCC(CC2CC(c3ccc(Cl)cc3)=NO2)(C(=O)NCC2CCCCC2)CC1 (centres undefined)	0	1	1	99*	-2	i
Cc1ccc2c(c1)c1c(n2CC(O)CNC(C)(C)C)CCCC1 (centres undefined)	65*	2	12	52*	4	i
COCC#Cc1ccc([C@H]2[C@H](CO)N3C(=O)CN(C(=O)C4CC4)C[C@@H]23)cc1	2	-10	/	-8	/	/
CN/C(=C/[N+](=O)[O-])NCCSCc1ccc(CN(C)C)o1	-106	-9	3	55*	2	i
C[C@@H]1CN([C@@H](C)CO)C(=O)Cc2cc(NS(=O)(=O)c3cn(C)cn3)ccc2O[C@@H]1CN(C)Cc1ccc(Cl)c(Cl)c1	-2	3	-13	16	/	/
C[C@H]1CN([C@@H](C)CO)C(=O)c2cc(NS(=O)(=O)c3ccccc3)ccc2O[C@@H]1CN(C)Cc1ccncc1	-2	-1	5	10	/	/
COc1ccccc1S(=O)(=O)N(C)C[C@@H]1OCc2ccccc2-c2c(n(C)c3ccccc23)C(=O)N([C@@H](C)CO)C[C@@H]1C	0	4	9	15	/	/
C=CCNc1nc(-c2cccs2)c(CC(=O)O)s1	7	0	-24	-18	1	/
C[C@@H]1CN([C@@H](C)CO)S(=O)(=O)c2ccc(C#Cc3ccccn3)cc2O[C@@H]1CN(C)C(=O)C1CC1	1	-10	-11	-18	/	/
CN1CCN(CCCN2c3ccccc3Sc3ccc(Cl)cc32)CC1	/	36*	13	79*	1	i
COC(=O)c1ccccc1Sc1c(/C=N/OC(=O)c2ccccc2)c(C(F)(F)F)nn1C	/	/	/	/	1	/
CCOC(=O)c1cnc2c(ccc3ccccc32)c1NCCN(C)C	-8	2	80*	79*	9	i
OC(CON=C1c2ccccc2-c2ccccc21)CN1CCNCC1 (centres undefined)	1	13	72*	70*	16	i
COc1ccc2c(c1)CC1c3c(cc4c(c3-2)OCO4)CC[N+]1(C)[O-] (centres undefined)	12	7	61*	82*	15	?
C[C@H]1CN([C@@H](C)CO)S(=O)(=O)c2ccc(C3=CCCC3)cc2O[C@H]1CN(C)C(=O)CC1CC1	1	-2	-7	-4	/	/
CC(C)NC(=O)N(C)C[C@H]1Oc2ncc(C#CC3(O)CCCC3)cc2C(=O)N([C@@H](C)CO)C[C@@H]1C	-2	-3	2	13	/	/
SMILES	CASP6 VEID inh	MLL AF4-AF9 inh	RAD54 branch	RAD52 inh	N-glyco inh	RAD52 DNA ctr
O=C(Nc1ccn(CCCN2CCN(Cc3cccc4ccccc34)CC2)c(=O)n1)OCc1ccccc1	1	15	/	52*	-3	i
COc1cc(N=Nc2ccccc2C(=O)O)ccc1O	4	4	-12	-43	-3	/
CC[n+]1ccc(/C=C/c2ccc(N(C)C)cc2)c2ccccc21	-7	73*	/	60*	?	13µM*
CCN(CC)CCNc1nc(-c2cccs2)c(CC(=O)O)s1	-42	7	-2	88*	1	i
CCCNC(=O)N1CC(=O)N2[C@H](CO)[C@@H](c3ccc(-c4ccc(C)cc4)cc3)[C@H]2C1	0	1	/	-3	/	/
C[C@@H]1ON(C)[C@H]2C[C@H]3c4cc(-c5cc6ccccc6o5)ccc4CCN3C[C@@H]12	-5	/	/	68*	/	i
Cc1cc(NC(=O)CSc2nc(C(C)C)nc3sc(C)c(C)c23)no1	-1	5	-4	-11	2	/
COc1cc2ccccc2cc1C(=O)N(CCN(C)C)c1nc2c(C)cccc2s1	-2	15	5	55*	-3	i
CCOc1cccc2sc(N(CCCN(C)C)C(=O)c3ccc(S(=O)(=O)N4CCc5ccccc5C4)cc3)nc12	-13	0	11	55*	-3	i
CC(CC(=O)c1ccc(F)cc1)N1CCN(c2ccccc2)CC1 (centres undefined)	-48	24	/	80*	2	i
Cc1ccc(C(=O)O/N=C/c2c(C(F)(F)F)nn(C)c2Sc2ccc(Cl)cc2)cc1	/	/	6	/	0	/
COc1ccc(NC(=O)N[C@@H]2CC[C@H](CCNC(=O)c3ccccc3F)O[C@@H]2CO)cc1	2	-1	1	7	/	/
COCC(=O)N1C[C@H](C)[C@@H](OC)CN(C)C(=O)c2cc(NS(C)(=O)=O)ccc2OC[C@@H]1C	0	1	6	-11	/	/
Cc1ccc(S(=O)(=O)Nc2c(C)nn(C)c2C)cc1C	0	1	-5	-19	0	/
CCC(=O)N[C@@H]1CC[C@@H](CCn2cc(C3CC3)nn2)O[C@H]1CO	0	-3	-4	-11	/	/
CC(C)C(=O)Nc1ccc2c(c1)C(=O)N(C)[C@@H]1CC[C@H](CC(=O)N[C@@H](C)c3ccccc3)O[C@@H]1CO2	/	/	4	/	/	/
Nc1ccc(CCn2ccnc2)cc1	-111	11	4	51*	4	i
CSc1nc(C)c2cc(C)oc2n1	/	/	0	/	1	/
COc1ccc(C(CCN2CCOCC2)c2c(OC)cc(OC)c3c(-c4ccccc4)cc(=O)oc23)cc1 (centres undefined)	0	8	3	51*	-8	i
O=C(O)c1cccc(NC2=C(N3CCOCC3)C(=O)c3ccccc3C2=O)c1	11	-1	-2	-24	1	/
C[C@@H]1CN([C@@H](C)CO)C(=O)Cc2cc(NC(=O)Cc3cn(C)c4ccccc34)ccc2O[C@@H]1CN(C)S(C)(=O)=O	0	0	-5	-17	/	/
Cc1ccc(S(=O)(=O)N(C)C[C@@H]2Oc3ccc(NC(=O)Nc4c(C)noc4C)cc3CC(=O)N([C@H](C)CO)C[C@@H]2C)cc1	/	-1	36	-1	/	/
CCN1CCCC1CNC(=O)c1cc(N)ccc1OC (centres undefined)	-56	9	32	90*	-2	i
COc1cc2nc(Nc3ccc(C)c(Cl)c3)nc(N)c2cc1OC	24	33*	-4	73*	-6	i

Screening data from PubChem.
